Compound activity (PubChem)
D3 ag: D3 dopamine receptor (human) agonism; actives 0.58% (n = 410,000); P35462; AID 652048; D3R DiscoveRx beta-arrestin cells, luminescence, 90 min; max activation, %; in the data active = max activation above about 30%; note: 0% is about no effect
Target sequence (P35462 whole entry, looked up): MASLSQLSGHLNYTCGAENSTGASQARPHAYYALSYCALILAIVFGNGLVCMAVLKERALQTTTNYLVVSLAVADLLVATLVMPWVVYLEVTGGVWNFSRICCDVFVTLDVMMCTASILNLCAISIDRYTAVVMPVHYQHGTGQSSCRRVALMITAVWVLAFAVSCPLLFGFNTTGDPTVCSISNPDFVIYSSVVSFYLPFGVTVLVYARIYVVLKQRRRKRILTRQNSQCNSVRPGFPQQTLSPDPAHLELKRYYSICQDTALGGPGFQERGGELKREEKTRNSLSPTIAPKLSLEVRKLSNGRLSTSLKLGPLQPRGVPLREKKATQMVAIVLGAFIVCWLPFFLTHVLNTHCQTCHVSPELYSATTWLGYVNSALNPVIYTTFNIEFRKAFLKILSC
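Cells at 1500/well, incubated overnight, then treated with pinned compounds (dopamine as control) for 90 min at 37 degrees C. DiscoveRx reagent added for 30 - 60 minutes at room temperature; luminescence read.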
a7 integrin act: activators of alpha7 integrin expression for muscular dystrophy; alpha7betagal myoblasts, beta-gal FDG fluorescence, 48 h; Potency, µM (top dose mostly 38.3 µM), for the others: at the top dose activation, actives largely listed as activators; actives 0.064% (n = 350,000);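 note: potency is the fitted concentration of half-maximal effect; 100% = response of the positive control SU9516; nearly all actives have a fitted effect of over 60% in size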
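Alpha7betagal+/- myoblasts (passage 13) were plated 16-24 hr, then exposed to compounds (1:260 dilution of DMSO stock) for 48 hours at 37C. After MPER lysis, β-galactosidase reporter activity was read as FDG fluorescence (ex 480/em 540) after 30 minutes.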
S2 tox: cell viability loss in ATXN counter-screen | S2 cells (HEK-293 line with an ATXN2-luciferase reporter) viability, CellTiter-Fluor protease fluorescence, 24 h | Potency, µM (top dose mostly 56.7 µM), usual class: cytotoxic | actives 0.49% (n = 400,000); note: potency is the fitted concentration of half-maximal effect; nearly all actives have a fitted effect of over 40% in size
D3 antag: antagonists of human D3 dopamine receptor. D3R cells, DiscoveRx beta-arrestin luminescence, antagonist mode; active compounds read low. max response, negative = inhibition, %. actives 2.5% (n = 360,000); in the data active = max response below about -50%; inconclusive = no clear call, values can overlap the other calls; note: % is set by controls: 0 for no effect and ±100 for the full control effect
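Cells expressing the human receptor were seeded at 1500 cells/well, incubated overnight at 37 degrees C in 5% CO2, then exposed to library compounds with dopamine controls for 90 minutes at 37 degrees C before luminescent detection.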
ATXN2 expr inh: inhibitors of ATXN2 expression; HEK-293 ATXN2-luciferase reporter, luminescence, 24 h; Potency, µM (titrated, usually from 57 µM), without a hit: top-dose activity change, negative = inhibition, usual class: inhibitors; actives 0.72% (n = 360,000); AID 1745845; note: potency is the fitted concentration of half-maximal effect; % is set by controls: 0 for no effect and ±100 for the full control effect; nearly all actives have a fitted effect of over 55% in size
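ATXN2-luciferase reporter cells (luciferase flanked by upstream and downstream ATXN2 gene portions) were treated 24 h at 37 °C with compounds at up to 57 uM. SteadyGlo luminescence gave expression; GF-AFC fluorescence gave viability.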
IL-1B inflam inh: inflammasome signaling inhibition, IL-1 beta readout; THP-1 LPS/ATP IL-1B secretion, AlphaLISA, 16 h; active compounds read low; activity change, % at 57.5 µM; actives 4.7% (n = 360,000); AID 743279; in the data active = activity change below about -50%; inconclusive = mostly about -30% to -49%; note: % is set by controls: 0 for no effect and ±100 for the full control effect
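THP-1 cells pretreated 1 hr with compounds (up to 57.5 uM final), then stimulated with LPS (250 ng/mL final) plus ATP (1.25 mM final); secreted IL-1B measured by AlphaLISA after 16 hr, decreased signal indicating inhibition.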
An asterisk follows results filed as active; i = inactive; ? = inconclusive; . = no result given; [ ] = another dose, or the depositor's remark. A selection: hits, their analogues and other compounds. The true share with any hit is near 7%. Unless noted, calls come from the whole dose curve; as a rule, active = well fitted curve in the direction sought with a large enough effect; inconclusive = small, poorly fitted or top-dose-only effect, or another doubt; inactive = no such curve, though single readings can be large; an effect the other way counts as inactive or inconclusive.

SMILES | D3 ag | a7 integrin act | S2 tox | D3 antag | ATXN2 expr inh | IL-1B inflam inh
CCOC(=O)c1ccc(NC(=O)c2nc[nH]c2C(=O)NC)cc1 | 49* | 8% | i | 24 | 13% | -18
COc1ccc(OC)c(NC(=O)c2oc3c(c2C)C(O)CC(C)(C)C3)c1 (stereo not drawn) | -2 | -29% | i | 11 | -7% | -4
O=C(Nc1ccc(C(F)(F)F)cc1[N+](=O)[O-])O[C@H]1[C@H](Cc2ccccc2)NS(=O)(=O)[C@H]2C[C@@H]3C=C[C@]12O3 | 4 | 7% | ? | 0 | -21% | -50*
O=[N+]([O-])c1cc(Cl)ccc1N1CCN(c2ccccc2O)CC1 | 15 | 0% | ? | 1 | -11% | -96*
CCC1CCCCN1CCCNC(=O)c1ccc2c(c1)N(Cc1ccc(Cl)cc1)C(=O)c1ccccc1S2(=O)=O (stereo not drawn) | -7 | . | i | . | 28µM* | .
O=C(C1=C[C@@H](c2ccccc2)C[C@@H](OCc2ccc(CO)cc2)O1)N1CCN(Cc2ccc3c(c2)OCO3)CC1 | -8 | -13% | ? | ? | 0% | ?
CCOc1c2ccc(C(=O)NCCc3cccs3)cc2nn1CC | -25 | 18% | i | 1 | 35% | 10
COc1ccc(C(=O)Nc2nnc(S(=O)(=O)N(C)c3ccc(Cl)cc3)s2)cc1OC | -18 | . | . | . | . | .
CC1CC(C)CN(S(=O)(=O)c2ccc3c(c2)oc(=O)n3CC(=O)N2CCOCC2)C1 (stereo not drawn) | -4 | 7% | i | -17 | 2% | -1
Fc1ccc(Sc2nc(-c3ccccc3)nnc2C(F)(F)F)cc1 | -17 | -11% | ? | -88* | ? | -120*
CCc1ccc(CN2CCN(C(=O)c3cccc(OC)c3OC)CC2)cc1 | 2 | -23% | i | -57* | -26% | ?
Cc1cc(N2CCN(c3ccc(C(F)(F)F)cc3[N+](=O)[O-])CC2)c2ccccc2n1 | 1 | 0% | . | 0 | . | -28
CCCCCCC(=O)N1CCCC(c2nc(-c3cccc(OC)c3)no2)C1 (stereo not drawn) | 20 | -14% | ? | 7 | -8% | -62*
O=C(CCS(=O)(=O)c1ccccc1)N(CCCN1CCOCC1)c1nc2ccccc2s1 | -28 | -15% | . | ? | ? | -107*
COc1ccc(/C=N/NS(=O)(=O)c2ccc(C)cc2)cc1 | -8 | ? | i | -15 | 6% | -25
CC(=O)C1=CCC(c2ccc(Cl)c(Cl)c2)N(S(=O)(=O)c2ccc(C)cc2)C1 (stereo not drawn) | -4 | . | ? | 20 | ? | -84*
O=C(NC1CCCCC1)C(c1ccnc2ccccc12)N1CCOCC1 (stereo not drawn) | -11 | . | i | 0 | 8% | 0
COc1ccc2c(c1OC)C(=O)N1N=C(c3ccc(Cl)cc3)CC21 (stereo not drawn) | 2 | -9% | i | 2 | -4% | -82*
CCOC(=O)c1c(NC(=O)/C=C/C(=O)O)sc(C)c1-c1ccc(C)c(C)c1 | 1 | 0% | i | -1 | . | -95*
Cc1ccc(-c2nn(-c3ccccc3)cc2CNCc2ccccc2)cc1 | -13 | -71% | ? | -24 | -13%[11.3 µM] | -80*
COCCNC(=O)c1cc2c(-c3ccc(Cl)cc3)nn(C)c2s1 | 2 | -13% | i | 28 | -12% | -12
O=C(C1CC(=O)N(c2ccccc2)C1)N1CCN(c2ccc(F)cc2)CC1 (stereo not drawn) | -14 | -11% | i | -69* | 6% | -3
Cc1ccc(-c2onc(C)c2C)cc1S(=O)(=O)N1CCOc2ccc(Cl)cc21 | -10 | . | i | . | ? | .
CCOC(=O)c1ccc(NC(=O)CCS(=O)(=O)c2cccc3nonc23)cc1 | 12 | -16% | i | -1 | 3% | 3
c1ccc(CNc2nc(-c3cccnc3)nc3ccccc23)cc1 | 0 | -15% | i | 6 | . | -11
SMILES | D3 ag | a7 integrin act | S2 tox | D3 antag | ATXN2 expr inh | IL-1B inflam inh
CCCn1c(SCC(=O)c2ccc3c(c2)OCCO3)nc2c1c(=O)n(C)c(=O)n2C | 1 | 18% | i | 12 | 7% | -2
CC(C)(C)c1nc(CN2CCCCC2)cc(CN2CCCCC2)c1O | 2 | -59% | i | -72* | 3% | -6
O=C(OCC(=O)N1CCN(C(=O)c2ccco2)CC1)c1cc(-c2ccc(F)cc2)nc2ccccc12 | 27 | -8% | i | 15 | ? | -51*
COc1ccccc1NC(=O)N(Cc1nnc2n1CCCCC2)c1ccc(F)cc1 | 5 | . | i | . | 0% | .
Clc1ccccc1-c1nnc2sc(-c3ccc(Br)o3)nn12 | -1 | 14% | i | 30 | -8% | -52*
CCCS(=O)(=O)N1CCC(C(=O)N2CCC(Cc3ccccc3)CC2)CC1 | -16 | -28% | i | 0 | -3% | -18
CCN(CC)CCn1c(NCc2nc3ccccc3n2Cc2ccccc2)nc2ccccc21 | -34 | -44% | ? | -55* | ? | -59*
CCNC(=O)N(CC)C[C@H]1N[C@@](C)(C(=O)OC)[C@H]2C(=O)N(C)C(=O)[C@@H]12 | -33 | -35% | i | -10 | 6% | 1
OCCNCc1cc(Br)ccc1OCc1ccc(Cl)cc1Cl | -20 | -65% | ? | 23 | ? | ?
N#Cc1ccc2c(=O)n(-c3ccccc3)sc2c1 | -8 | -22% | 10µM* | ? | -35% | 24
O/N=C1\CC/C(=N\O)c2nn(-c3ccc(Cl)cc3Cl)nc21 | 1 | -26% | ? | 23 | 13% | -51*
COC(=O)c1cccc(NS(=O)(=O)c2cccs2)c1C | -10 | 18% | i | 9 | 27% | -6
CNC(=O)NNC(=O)c1csc(Cc2c(Cl)sc3ccc(Cl)cc23)n1 | 1 | ? | i | 8 | 3% | 6
OC(COc1c(Cl)cc(Cl)cc1Cl)CN1CCCCC1 (stereo not drawn) | -22 | -32% | i | -63* | -31% | -6
COc1cc(C(C)=O)ccc1Oc1ncnc2c1cnn2-c1ccc(C)c(C)c1 | 15 | -5% | i | 59 | 0% | -13
COc1ccc(-n2c(=O)c3c4c(sc3n(CC(=O)NCC3CCCO3)c2=O)CCCC4)c(OC)c1 (stereo not drawn) | -16 | 1% | i | -22 | -13% | 3
CC1=C(C(=O)Nc2ccc(C(=O)N3CCN(c4cccc(Cl)c4)CC3)cc2)SCCO1 | 2 | -36% | i | -2 | -18% | ?
O=S(=O)(Nc1ccc(-c2ccc(NS(=O)(=O)c3ccccc3)cc2)cc1)c1ccccc1 | -10 | 8% | i | ? | -4% | -4
COc1ccc(C(=O)C=CNNC(=O)c2ccc(Cl)cc2)cc1 | -12 | 17% | ? | -54* | ? | 148
COc1ccc(C(=O)/C=C2/C(=O)Nc3ccccc32)cc1OC | 0 | -19% | ? | -1 | . | -82*
Cc1sc2ncnc(N3CCC(C(=O)NNC(=O)c4ccc(Cl)cc4)CC3)c2c1C | 9 | -20% | i | 14 | -22% | -81*
